Screening data: PubChem, National Center for Advancing Translational Sciences (NCATS)
FUS yeast rescue – FUS proteinopathy suppression in yeast | S. cerevisiae FUS-expressing, growth rescue, OD600, 24 h | Potency, µM (top dose mostly 76.6 µM), hits mostly activators | actives 0.24% (n = 390,000) | AID 1347120;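 note: potency is the fitted concentration of half-maximal effect; plate controls were DMSO vehicle for no effect and reference control for full effect; nearly all actives have a fitted effect of over 55% in size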
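Read-out: OD at 600 nm after 24hr at 30C, reporting rescue of FUS-induced yeast toxicity. Cells at OD 0.005 in galactose (2%) minimal medium; compounds tested in a dilution series; CP55940 titration from 92uM final as control.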
aSyn yeast inh – rescues yeast growth from alpha-synuclein toxicity | Potency, µM (titrated, usually from 46.1 µM), inactives show top-dose growth rescue (activation), most hits filed as activators | actives 0.14% (n = 370,000) | Yeast expressing alpha-synuclein, growth rescue, BacTiter-Glo, 24 h | AID 652106; note: potency is the fitted concentration of half-maximal effect; % of control where 0% means no effect; nearly all actives have a fitted effect of over 65% in size
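Readout is rescue of growth in alpha-synuclein-expressing yeast, so inhibitors of toxicity appear as activators. Growth after 24 hr at 30 deg C in galactose medium is quantified by luminescence.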
TDP-43 yeast inh – TDP-43 toxicity inhibition in yeast; Potency, µM (top dose mostly 46.1 µM), for the others: top-dose growth rescue (activation), usual class: activators; actives 1.8% (n = 410,000); AID 652104; TDP-43 expressing yeast growth rescue, BacTiter-Glo, 24 h; note: potency is the fitted concentration of half-maximal effect; % of control where 0% means no effect; nearly all actives have a fitted effect of over 50% in size
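Galactose-induced TDP-43 yeast, OD600=0.02, compound pinned; 24 hr, 30 deg C; BacTiter-Glo luminescence for growth. Inhibitors of TDP-43 toxicity read as activators.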
Abeta rescue – restores growth of yeast expressing A-beta42 peptide. Potency, µM (doses to about 46.1 µM), hits mostly activators. yeast expressing A-beta42, growth rescue, OD600, 48 h; response scale: 0% DMSO, 100% iron-clioquinol control. AID 1347071. actives 0.063% (n = 410,000); note: potency is the fitted concentration of half-maximal effect; nearly all actives have a fitted effect of over 55% in size
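Growth rescue measured by 600 nm absorbance after 48 h yeast culture at 30 C with compound. Values normalized between DMSO and an equimolar ferric chloride plus clioquinol control.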
CCT chaperon mod – changes cytosolic chaperonin activity. purified chaperonin ATPase assay, HTRF ADP detection, 30 min. activity change, % (test concentration not listed), hits read low. actives 0.3% (n = 360,000); in the data active = activity change below about -30%; note: % is set by controls: 0 for no effect and ±100 for the full control effect
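TRiC (40 or 20 nM final, by batch activity) in 30 mM Tris pH 7.4, 100 mM KCl, 5 mM MgCl2, 1 mM DTT was treated with compound at 76 uM single dose, then 10 uM ATP, 30 min at 37 °C. ADP was read by HTRF Transcreener.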
MmCpn inh – blocks the Methanococcus maripaludis chaperonin Mm-Cpn. actives 0.031% (n = 330,000). Potency, µM (series often up to 76.9 µM), for inactives: at the top dose activity, negative = inhibition, hits mostly inhibitors. purified Mm-Cpn ATPase, ADP Transcreener TR-FRET; note: potency is the fitted concentration of half-maximal effect; % is set by controls: 0 for no effect and ±100 for the full control effect; nearly all actives have a fitted effect of over 80% in size
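Measured: ADP formation by purified Mm-CPN. Conditions: 25 nM protein, 10 uM ATP, Tris pH 7.4 with Mg2+, K+ and DTT, 37°C for 30 min. Detection: Transcreener HTRF after 30 min at room temperature.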
Active calls of the source: *; i = inactive; ? = inconclusive; . = no result shown. The list is not random: actives were taken first. Their share in the collection is about 2.3%. Unless noted, calls come from the whole dose curve; as a rule, active = well fitted curve in the direction sought with a large enough effect; inconclusive = small, poorly fitted or top-dose-only effect, or another doubt; inactive = no such curve, though single readings can be large; an effect the other way counts as inactive or inconclusive.

SMILES	FUS yeast rescue	aSyn yeast inh	TDP-43 yeast inh	Abeta rescue	CCT chaperon mod	MmCpn inh
CC(Oc1cccc(Cl)c1)C(=O)Nc1nc(-c2ccccn2)cs1 (stereo not given)	i	4.5µM*	-39%	?	-3	0%
COc1cc(-c2cc(=O)c3c(C)cc(O)cc3o2)cc(OC)c1OC	.	0%	0%	i	-5	.
O=C(CCc1ccccc1)NNC(=S)NC(=O)c1ccc(Cl)cc1	i	13µM*	14µM*	?	-2	-1%
COc1cccc(CNS(=O)(=O)c2ccc(-c3cc(C(F)(F)F)on3)s2)c1	i	.	?	i	.	.
COc1ccc(S(=O)(=O)c2ccc(O)cc2)cc1	i	4%	8%	i	-1	4%
Cn1c(SCc2nc(-c3ccc(Br)cc3)no2)nnc1-c1ccco1	i	3%	0%	i	0	-1%
COc1ccc(C(=O)N2C=Cc3ccccc3C2C#N)cc1 (stereo not given)	i	7%	16µM*	i	-1	.
O=C(NCC1CCCO1)c1ccc(C(=O)NCC2CCCO2)cc1 (stereo not given)	i	3%	-20%	i	1	-3%
COC(=O)[C@]12C[C@H](CC(=O)NCC3CCCCC3)C(=O)N(Cc3ccc4c(c3)OCO4)C1=C[C@H](C(C)C)O[C@@H]2C1CC1	14µM*	.	.	.	.	.
CCCCOc1ccccc1C(=O)N(Cc1sccc1C)C1CCS(=O)(=O)C1 (stereo not given)	i	.	27%	i	.	.
Cc1ccc(NC(=O)OC2CC3CC2[C@H]2CCCCN2C3)cc1 (stereo not given in full)	i	.	.	.	.	.
C[n+]1ccnc2cc(Cl)ccc21	.	2%	.	.	.	.
O=C1Cc2cc([N+](=O)[O-])ccc2N1c1c(Cl)cccc1Cl	i	3%	20µM*	i	-2	-3%
CCOC(=O)c1ccc(NC(=O)C2CCCN(c3cnccn3)C2)cc1 (stereo not given)	i	?	20µM*	i	-1	1%
O=C(NCCCc1ccccc1)OC1CC2CC1[C@H]1CCCCN1C2 (stereo not given in full)	i	.	.	.	.	.
O=C(O)C1C2C=CC(C2)C1C(=O)Nc1ccc2c(c1)OCCO2 (stereo not given)	?	2%	0%	i	-1	0%
O=C(CSc1cnc2ccccc2n1)c1ccc(F)cc1	i	3%	18µM*	i	0	-2%
N/C(=N\OC(=O)CC1CCCCC1)c1cccc(Br)c1	i	-34%	3.2µM*	i	-5	-7%
N#Cc1c(NC(=O)C2CC(c3c(F)cccc3Cl)=NO2)sc2c1CCC2 (stereo not given)	.	7%	14%	i	2	-3%
CCCCNC(=O)NC1CCN(CC(=O)Nc2ccc3c(c2)OCCO3)CC1	i	.	.	.	.	.
CCC(C)NC(=O)CSc1nc2cc3c(cc2c(=O)n1Cc1ccco1)OCO3 (stereo not given)	i	5%	18%	i	-2	3%
Cc1ccccc1NC(=O)c1ccc(F)c(S(=O)(=O)N(C)C2CCCCC2)c1	?	.	16µM*	?	.	.
CCN(C(=O)/C=C/c1ccc(OC)cc1)C1CCCCC1	i	6%	18µM*	i	-3	5%
O=C(CN(CC1CCCO1)C(=O)CNS(=O)(=O)c1ccc(Cl)cc1)NCc1ccco1 (stereo not given)	i	-3%	0%	i	-46*	-1%
Cc1ccc2oc(=O)n(Cc3ccc(OC(C)C)cc3)c2c1	i	7%	?	i	1	1%
O=C1C2C(CC3c4ccccc4CCN32)CN1c1ccccc1 (stereo not given)	i	.	.	.	.	.
CCc1ccc(OCC(=O)NCc2ccco2)c(Br)c1	i	-3%	13µM*	i	-5	-1%
Cc1nc2ccccc2nc1C	.	2%	.	.	.	.
